Bioassay records (PubChem BioAssay)
In the library only some 8% were active in any assay of this set; here they are far more common.
HT1080 IDH1KD tx – kills HT-1080 cells with IDH1 knockdown; hit rate 2% among 360,000; Potency, µM (series often up to 46.1 µM), for inactives: at the highest dose activity, negative = toxicity, hits mostly cytotoxic; HT-1080 IDH1 knockdown viability, ATP luminescence, 48 h;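 further: 0% = DMSO wells and -100% = cell-free medium wells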
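In this qHTS, HT-1080 cells depleted of IDH1 are exposed for 48 h at 37 °C to compound titrations. Toxicity is scored from CellTiter-Glo luminescence, with DMSO as full viability and medium alone as none.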
KB-V1 cytotox – kills drug-selected multidrug resistant KB-V1 cells; Potency, µM (top dose mostly 46.1 µM), hits mostly cytotoxic; KB-V1 MDR cells viability, CellTiter-Glo, 72 h; hit rate 3.4% among 400,000; further: on the % scale 0 is the no-effect control and ±100 the full control effect; nearly all actives have a fitted effect of over 60% in size
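Luminescent ATP read-out (CellTiter-Glo, 10 min) measures survival of drug-selected KB-V1 MDR cells after 72 h, 37 degrees C compound exposure. Medium: phenol-red-free DMEM, 10% FBS. Values from fitted concentration-response curves.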
HT1080-NT tox – kills 2HG-producing HT-1080-NT fibrosarcoma cells; Potency, µM (series often up to 46.1 µM), without a hit: at the top dose activity, negative = less viability, most hits filed as cytotoxic; HT-1080-NT fibrosarcoma viability, CellTiter-Glo ATP luminescence, 48 h; hit rate 1.6% among 360,000; AID 686970;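 further: NT is the 2HG producing partner of a matched IDH1 knockdown line; 0% = DMSO-treated cells and -100% = media-only wells without cells; nearly all actives have a fitted effect of over 55% in size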
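Luminescent CellTiter-Glo readout after 48 hours of compound exposure at 37 degrees C defined viability of HT-1080-NT cells. Activity was normalized to DMSO wells and cell-free media wells; concentration-response curves were fitted and assigned curve classes.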
SW480 rerep – inducers of DNA re-replication in SW480 colon cancer cells; hit rate 1.8% among 340,000; SW480 DNA re-replication, Hoechst DNA content imaging, 48 h; Potency, µM (doses to about 46.1 µM), inactives show at the highest dose re-replication activation, usual class: activators; further: % of control where 0% means no effect; nearly all actives have a fitted effect of over 55% in size
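Cells (250 per well) received 23 nL compound or DMSO by pin tool and were kept 48 hr at 37 C, 5% CO2. Nuclei were then stained with Hoechst for 40 min and scanned for DNA content.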
MCF10A rerep – induces DNA re-replication in MCF 10a normal breast cells. Potency, µM (top dose mostly 46.1 µM), for the others: at the highest dose activity, positive = re-replication, usual class: activators. hit rate 2.9% among 350,000. MCF 10A DNA re-replication, Hoechst nuclear intensity, 48 h; further: % of control where 0% means no effect; nearly all actives have a fitted effect of over 50% in size
KB-3-1 tox – KB-3-1 parental cell cytotoxicity; KB-3-1 viability, CellTiter-Glo ATP luminescence, 72 h; Potency, µM (highest dose often 46.1 µM), hits mostly cytotoxic; hit rate 1.4% among 400,000; AID 1347075; further: on the % scale 0 is the no-effect control and ±100 the full control effect; nearly all actives have a fitted effect of over 60% in size
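Luminescent ATP read-out (CellTiter-Glo) measures survival of drug-naive KB-3-1 cells after 72 h compound exposure at 37 °C. Titration series was screened from lowest to highest concentration, with DMSO vehicle plates as background controls.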
Starred values were filed as active, the others as inactive; i = inactive; ? = inconclusive; nt = not tested or not shown; [ ] = another dose, or the depositor's remark. The call rests on the fitted dose curve; in most records, active means well fitted curve in the direction sought with a large enough effect; inconclusive means small, poorly fitted or top-dose-only effect, or another doubt; inactive means no such curve, though single readings can be large; an effect the other way counts as inactive or inconclusive. Potency means the concentration at half of the fitted maximal effect.

SMILES	HT1080 IDH1KD tx	KB-V1 cytotox	HT1080-NT tox	SW480 rerep	MCF10A rerep	KB-3-1 tox
CC(C)NC(=O)c1onc(CSc2ccc(F)c(F)c2)c1C(=O)O	-6%	i	-14%	-97%	-31%	i
COc1ccc(C(C)(C)C)cc1NC(=O)c1[nH]c(C)c(C(C)=O)c1C	-15%	?	?	?	18µM*	?
O=c1[nH]c(/C(Cl)=C/c2cc(Cl)ccc2O)nc2cc(Cl)ccc12	-2%	15µM*	-1%	26%	15µM*	?
CC(C)c1nc(N2CCN(C(=O)c3ccco3)CC2)c(C#N)c2c1COC(C)(C)C2	?	18µM*	?	24%	?	?
O=C(Nc1cc(Cl)ccc1Cl)N1CCN(C(=O)Nc2cc(Cl)ccc2Cl)CC1	2%	15µM*	1%	9%	11%	i
Cc1nc(-c2cccc(NC(=O)c3cccs3)c2)cs1	?	i	-6%	14%	6%	i
O=C(COc1ccc([N+](=O)[O-])cc1)N(Cc1ccccc1)Cc1ccccc1	-22%	18µM*	-21%	-1%	1%	i
O=C(Nc1ccc(Cn2cccn2)cc1)c1ccc(COc2ccccc2Br)cc1	?	18µM*	?	?	?	9.2µM*
COc1cccc(NC(=O)CSC2=C(C#N)C(c3ccco3)C3=C(CCCC3=O)N2)c1 (stereo unspecified)	7.3µM*	?	9.2µM*	13µM*	25µM*	?
CCOC(=O)C1=C(COC(=O)/C=C/c2ccc(OCC)c(OC)c2)NC(=O)NC1C (stereo unspecified)	-15%	i	-11%	0%	8%	i
Cc1ccccc1NC(=O)COc1coc(CN2CCN(Cc3ccccc3)CC2)cc1=O	-2%	i	-6%	?	13%	i
Cc1ccccc1Cn1nc(C)c(NC(=O)c2noc3c2CCCC3)c1C	?	5.2µM*	?	-1%	3%	?
NC(=O)c1ccccc1NC(=O)/C=C/c1c(Cl)cccc1Cl	?	4.1µM*	-28%	?	?	i
COc1ccc2c(c1)[nH]c(=O)c1sc3ccccc3c12	-29%	i	-29%	3%	13µM*	i
COc1ccc(C(=O)NCCn2cc(SCC(=O)NCc3ccco3)c3ccccc32)cc1	?	?	-4%	?	-22%	16µM*
NC(=O)CC[C@@H]1NC(=O)[C@H](Cc2ccccc2)NC(=O)[C@H](Cc2ccc(O)cc2)NC(=O)[C@@H](N)CSSC[C@@H](C(=O)N2CCC[C@H]2C(=O)N[C@@H](CCCN=C(N)N)C(=O)NCC(N)=O)NC(=O)[C@H](CC(N)=O)NC1=O	nt	nt	nt	-9%	3%	nt
O=C1C(Cl)=C(Nc2ccc(O)cc2)C(=O)c2ccccc21	16µM*	?	6.5µM*	-12%	2.9µM*	?
O=C(NNC(=S)NC(=O)c1ccccc1)c1cccnc1	0%	i	-12%	1%	1%	i
C=CCOC(=O)C1=C[C@@H](c2ccc(C(F)(F)F)cc2)[C@H](CCCO)[C@@H](OCC)O1	0%	i	2%	-1%	-17%	i
CC1(C(=O)NCc2ccccc2)Cc2c(-c3cccc(C(F)(F)F)c3)ccnc2O1 (stereo unspecified)	3.7µM*	6.5µM*	?	nt	nt	16µM*
COC(=O)c1ccc(/C=C(\C#N)c2nc3ccccc3s2)cc1	10%	i	12%	-3%	?	i
COc1ccc2nc(SCC(=O)NC(C)(C)C)[nH]c2c1	0%	i	0%	?	8.2µM*	i
CCC(=O)OCCNc1cc(Sc2nccn2C)c2nonc2c1[N+](=O)[O-]	?	i	15µM*	nt	?	?
CN(C)S(=O)(=O)c1ccc(C(=O)NC(=O)CSc2ccccc2)cc1	16%	i	8%	-5%	-2%	i
CCn1c(=O)cc(OCC(=O)NCc2ccc(C)o2)c2ccccc21	-12%	18µM*	-1%	1%	?	i
SMILES	HT1080 IDH1KD tx	KB-V1 cytotox	HT1080-NT tox	SW480 rerep	MCF10A rerep	KB-3-1 tox
Cc1cc(C)cc(OCC(O)CN2CCN(Cc3ccc4c(c3)OCO4)CC2)c1 (stereo unspecified)	-20%	i	-10%	9%	16µM*	i
CCCc1cc(=O)[nH]c(SCCc2ccccc2)n1	0%	16µM*	10%	-8%	-7%	?
Cc1c(C(=O)NCCC#N)sc(=O)n1Cc1ccc(F)cc1	24%	i	7%	nt	nt	i
Cn1c(CNC(=O)OC(C)(C)C)n[nH]c1=S	7%	i	4%	0%	4%	i
CC(Cc1cccc(C(F)(F)F)c1)NCCOC(=O)c1ccccc1 (stereo unspecified)	3%	i	11%	-5%	-20%	i
CCn1c(O)c(N=N)c2ccccc21	0%	i	5%	-7%	-10%	i
COc1ccc(-c2c(C)[nH]n3c(=O)c(Cc4ccccc4)c(C)nc23)cc1	?	16µM*	-16%	?	22%	?
COc1ccc(-c2nc3cc(C)ccn3c2NC(=O)c2ccc(C)c(C)c2)cc1	nt	i	nt	nt	nt	i
COc1ccc(C)cc1Nc1n[n+](-c2ccccc2)c(-c2ccc(NC(C)=O)cc2)s1	-5%	i	2%	-9%	-21%	i
CCN(Cc1ccccc1)c1ccc(/C=C/c2nccc3ccccc23)cc1	nt	i	nt	nt	nt	i
Cc1cccc(NC(=O)c2cc(S(=O)(=O)N3CCCCC3)ccc2Cl)n1	-2%	i	2%	?	?	i
Cc1ccccc1-c1nc(S(=O)(=O)c2ccc(Cl)cc2)c(NCCN2CCOCC2)o1	?	i	-3%	?	21µM*	i
CCOc1ccc(S(=O)(=O)NCC(c2ccc3c(c2)OCO3)N2CCN(C)CC2)cc1 (stereo unspecified)	-17%	i	-10%	6.5µM*	9%	i
O=C1NC(c2ccccn2)Nc2sc3c(c21)CCC3 (stereo unspecified)	-26%	i	-19%	0%	16µM*	i
N#Cc1ccc(OCC(=O)OCC(=O)N2CCc3ccccc32)cc1	6%	i	-1%	nt	nt	i
COc1ccc(OC)c2[nH]c(=O)c(CCNC(=O)C(C)C)cc12	16%	i	12%	3%	-5%	i
CC(=O)Nc1ncnc2c1c(-c1ccc(Cl)cc1)nn2C(C)(C)C	-18%	i	-19%	-17%	?	i
COc1cc(C(=O)Nc2ccc(S(=O)(=O)NC(C)(C)C)cc2)cc(OC)c1OC	-15%	i	0%	1%	?	i
